The panel holds about 79,000 compounds, 15% with a hit somewhere; the sample as a whole holds those more often. Unmarked numbers belong to inactive results. Activity calls are given as the source filed them. Cut-off read from the data, not from the text of the source: active = growth inhibition above about 70%; inactive = the rest.

The nature of assay [1]: NCI Yeast Anticancer Drug Screen. Data for the rad50 strain (AID 155).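 Note: 0% = growth of vehicle-only cultures of the same strain.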 Particulars: S. cerevisiae rad50 strain growth inhibition; at 50.0 µM; active compounds read high. Put shortly: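 Growth of the mutant yeast was measured after compound exposure and referenced to vehicle-treated cultures.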
A short description of assay [2]: NCI Yeast Anticancer Drug Screen. Data for the mec2-1 strain (AID 157). The following applies: S. cerevisiae mec2-1 strain, at 50.0 µM, active compounds read high. Put shortly: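 Growth inhibition is read against vehicle-treated controls after compound exposure of the mec2-1 yeast strain, which is defective in DNA damage repair or cell cycle control.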
Assay [3] in a line: NCI Yeast Anticancer Drug Screen. Data for the cln2 rad14 strain (AID 165).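 Note: 0% = growth equal to vehicle treated cultures.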 Particulars: S. cerevisiae cln2 rad14 strain, at 50.0 µM, active compounds read high. Put shortly:
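Growth inhibition, relative to vehicle-treated controls, is the read-out. The test organism is a yeast strain with defined genetic alterations, cln2 rad14.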

A short description of assay [4]: NCI Yeast Anticancer Drug Screen. Data for the bub3 strain (AID 167). The following applies: S. cerevisiae bub3 mutant strain, at 50.0 µM, active compounds read high. Put shortly:
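Whole-cell yeast assay. The mutant strain was incubated with compounds, and growth inhibition was determined by comparison with vehicle-treated cells.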

Assay [5] can be described thus: NCI Yeast Anticancer Drug Screen. Data for the mlh1 rad18 strain (AID 175). Particulars: S. cerevisiae mlh1 rad18 strain growth inhibition; at 50.0 µM; active compounds read high. In outline:
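Cells of a genetically altered yeast strain, deficient in DNA damage repair, were treated with compound. Their growth was then compared with that of vehicle-treated cultures to give inhibition.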

A short description of assay [6]: NCI Yeast Anticancer Drug Screen. Data for the sgs1 mgt1 strain (AID 161).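 Note: 0% = growth of cultures given vehicle only.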 Particulars: S. cerevisiae sgs1 mgt1 strain, at 50.0 µM, active compounds read high. Put shortly: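 Percent growth inhibition was derived by comparing compound-exposed mutant yeast with vehicle-exposed cultures. The strain carries alterations in DNA damage repair.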

Take `COc1oc(C2C/C(=C/C(C)=C/C(C)=C/C(C)=C/c3ccc([N+](=O)[O-])cc3)CO2)c(C)c(=O)c1C` (stereo unspecified): the growth inhibition was 1.15% in assay [1]; -4.75% in assay [2]; -6.85% in assay [3]; -8.15% in assay [4]; -33% in assay [5].
As for `CC1=C(Cl)C=CP(=O)(Oc2ccccc2)C1` (stereo unspecified), the growth inhibition in assay [1] is 19.5%; in assay [2], -14.4%; in assay [3], 29.2%; in assay [4], -5.6%; in assay [5] it was -8.15%.
The corresponding values for `CCCCCCCCCCCCCCCC(=O)[O][Hg][c]1ccccc1` are 97.6% (active), 96.7% (active), 98.1% (active), 99.2% (active) and 98.8% (active).
On to `O=NC1C(=O)NC(=O)NC1=O`, for which the growth inhibition in assay [1] was 1.75%; in assay [2], -5.85%; in assay [3], 14.7%; in assay [4], 11.7%; in assay [5], -3.65%.
Consider `O=S1(=O)OCCO1`, for which the growth inhibition in assay [1] is -3.5%; in assay [2], -9%; in assay [3], -27.4%; in assay [4] it was -5.55%; in assay [5] it was 7.9%.
On to `CC(C)(C)NP(=O)(NC(C)(C)C)NC(C)(C)C`, for which the growth inhibition in assay [1] is 5.65%; in assay [2] it was -9.6%; in assay [3] it was 4.85%; in assay [4] it was -8.5%; in assay [5], 8.2%.
Consider `COC(=O)c1cc([N+](=O)[O-])cc([N+](=O)[O-])c1`, for which the growth inhibition is 9% in assay [1]; 32.2% in assay [2]; -8.4% in assay [3]; 18.4% in assay [4]; 34.1% in assay [5].
Take `O=C(C/C(=N/O)C(=O)NC1=C(Cl)C(=O)c2ccccc2C1=O)CC(c1ccccc1)c1c(O)c2ccccc2oc1=O` (stereo unspecified): the growth inhibition is 39.5% in assay [1]; 81.1% (active) in assay [2]; 76.8% (active) in assay [3]; 84.7% (active) in assay [4]; 87.6% (active) in assay [5].
As to `COc1ccc(CC(C)=O)cc1OC`, the growth inhibition in assay [1] is -10.9%; in assay [2], 6.8%; in assay [3] it was 36%; in assay [4], -24.1%; in assay [5] it was -5.9%.
`Cc1ccc(C(=O)Nc2ccc(CP(=O)(O)O)cc2)cc1NC(=O)c1cccc(NC(=O)Nc2cccc(C(=O)Nc3cc(C(=O)Nc4ccc(CP(=O)(O)O)cc4)ccc3C)c2)c1`: the growth inhibition was -0.5% in assay [1]; 0.95% in assay [2]; -10.3% in assay [3]; -1.55% in assay [4]; -9.25% in assay [5].
In the case of `C=CC(Cl)OC(=O)C(C)O` (stereo unspecified), the growth inhibition in assay [1] is 16.5%; in assay [2], 20.2%; in assay [3], 11.3%; in assay [4], 1.55%; in assay [5], 6.4%.
Take `Cn1nnc(-c2nnn(C)n2)n1`: the growth inhibition in assay [1] was -19.1%; in assay [2], -12.5%; in assay [3], -14.8%; in assay [4], -15.9%; in assay [5], -19.6%.
For the compound `COc1ccc(N2C(=O)C3C4c5ccccc5C(C3C2=O)[n+]2ccccc24)cc1` (stereo unspecified), the growth inhibition in assay [1] is 27.2%; in assay [2] it was -14.1%; in assay [3], -49.5%; in assay [4], -0.45%; in assay [5], 10.6%.
As for `O=C1CCC(=O)N1c1ccc([As](=O)(O)O)cc1`, the growth inhibition in assay [1] is -2.55%; in assay [2] it was -9.15%; in assay [3] it was -28.1%; in assay [4], 0.6%; in assay [5], -16.9%.
`CC[C@@]1(O)C(=O)OCc2c1cc1n(c2=O)Cc2cc3cc(OC)ccc3nc2-1`: the growth inhibition in assay [6] was 86.7% (active).

The values above are taken from PubChem BioAssay (NCI).
